ChEMBL document CHEMBL4513216, “Probing the Open Global Health Chemical Diversity Library for Multistage-Active Starting Points for Next-Generation Antimalarials” (ACS Infect Dis, 2020)
Among all 65,000 compounds or so, about 2,100 (3.2%) showed an effect of 50% or more. The median lay at about -52%. Shown is part of a subset that was picked to be rich in strong results.

The compounds below were run on Plasmodium falciparum (assay: Screen against P. falciparum Asexual Blood Stage (ABS), at 5uM). Conditions: tested at 5 uM.
Assay type: functional, Dd2

Row | SMILES | INHIBITION
1 | Cc1cc(C)n(CC(C)Nc2nc(C)nc3c2CCNC3)n1 (centres undefined) | 2.63%
2 | CN(Cc1ccco1)[C@@H]1CN(Cc2cccnc2)C[C@@H]2CCCO[C@@H]21 | 29.1%
3 | CCN(CC)S(=O)(=O)c1ccc(CNc2cc(C)nc(C)n2)cc1 | -79.3%
4 | CCNC(=O)[C@@H]1C[C@H](N)CN1Cc1ccc(Sc2ccc(C)cc2)o1 | 64.6%
5 | CCc1noc(C2CCCCN2C(=O)c2cccs2)n1 (centres undefined) | -105%
6 | COCCN1C(=O)[C@]2(CC[C@@H]3CN(Cc4ccccc4F)C[C@@H]32)N=C1C | -37.9%
7 | CCc1cnc(CN(C)C(=O)Nc2cnn(CC3CCCO3)c2)s1 (centres undefined) | -48.8%
8 | COc1c(CNC2CCCOc3ccccc32)c(C)nn1C (centres undefined) | -42.2%
9 | Cc1cccc(CNC2CCCc3c2cnn3Cc2ccccc2)c1 (centres undefined) | 65.9%
10 | Cc1cc(C)n(C2CN(CC(O)c3ccc4c(c3)OCO4)C2)n1 (centres undefined) | 43.5%
11 | CN(C)c1nc(O)cc(C2CCN(C(=O)Cc3ccccn3)C2)n1 (centres undefined) | -107%
12 | Cc1cccc(C(C(=O)N(C)Cc2ccco2)N(C)C)c1 (centres undefined) | 66.7%
13 | c1ccc(CN2CCn3c(Cn4cncn4)cnc3C2)nc1 | -53.9%
14 | Cc1c[nH]c(C2COCCN2C(=O)c2n[nH]c(=O)c3ccccc23)n1 (centres undefined) | -96.3%
15 | Cc1cccc(-c2noc(CN3CCOC(Cn4cccn4)C3)n2)c1 (centres undefined) | 51.2%
16 | COc1cc(Oc2ccc(C(F)(F)F)cn2)ccc1CN1CCCC1 | 30.2%
17 | Cc1cc(C)cc(OCCN(C)C2CCOC2=O)c1 (centres undefined) | -68.2%
18 | CNS(=O)(=O)c1cc(C)c2[nH]c(=O)cc(C)c2c1 | -73.5%
19 | Cc1n[nH]cc1CNCc1ccnc(OCC(F)(F)F)c1 | -64.7%
20 | CO[C@H]1CN(Cc2c(C)ccc3ncccc23)CC[C@H]1N | 67.2%
21 | N#Cc1ccc(CN2CCCC2Cn2cccn2)c(F)c1 (centres undefined) | -129%
22 | CN1C(Cn2cccn2)C[C@@H]2CN(Cc3nccs3)CC[C@@H]21 (some centres undefined) | -108%
23 | N#Cc1ccc(F)c(CNC(=O)NC(CO)Cc2ccccc2)c1 (centres undefined) | -90.6%

Row | SMILES | INHIBITION
24 | COc1cccc(CN2CC[C@H]3[C@@H](C2)[C@H](c2ccsc2)CN3C(C)=O)c1 | 54.8%
25 | Cc1cc2cc(CNC3CCN(CC(=O)N(C)C)CC3)oc2cc1C | -159%
26 | CC(C)NC(=O)CCNC(=O)CCc1cc(Cl)cs1 | -9.13%
27 | CN(C)CC1(O)CCCN(c2noc(-c3ccccc3)n2)CC1 (centres undefined) | -3.62%
28 | Cc1nn(C)c(C)c1C1CCCN1Cc1cccc(OCC(N)=O)c1 (centres undefined) | -22.6%
29 | Cn1nc(CN2CCCN(C3CCCC3)CC2)c2c(Cl)cccc21 | 68.9%
30 | COc1cccc(CN2C[C@H]3CCNCC[C@H]3S2(=O)=O)c1 | 17.1%
31 | COCCN1CCC2(CC1)COc1ccccc1S(=O)(=O)N(C)C2 | -7.6%
32 | Cc1noc(Cl)c1CCC(=O)N1CCN(c2ccccc2)CC1 | 53%
33 | Cc1cnn(CC(C)NCc2ccc(OCC(N)=O)cc2)c1 (centres undefined) | -49.9%
34 | Cc1ccc(CN2CCN(c3cncc(N(C)C)n3)CC2=O)cc1C | -30%
35 | CC(C)Cn1cncc1CNC(=O)c1cccc(CC2CCNCC2)c1 | -83.2%
36 | Cc1ccc(CN(CCCO)Cc2nc3ccccc3[nH]2)s1 | -76.9%
37 | CC(C)CC(C)NCc1cccnc1N1CCN(c2ccccn2)CC1 (centres undefined) | 56.6%
38 | Cc1cc(C)cc(CN2CCN(Cc3cc(C#N)n(C)c3)CC2=O)c1 | 18.4%
39 | COc1ccc(C(=O)NCC(c2cccn2C)N2CCCC2)cc1OC (centres undefined) | 28%
40 | CN(C)CC1CSCCCN1C(=O)c1ccc(C(C)(C)C)cc1 (centres undefined) | 2.97%
41 | c1cncc(-c2noc(CN3CCOC(Cn4cccn4)C3)n2)c1 (centres undefined) | 10.9%
42 | c1csc(C(CNCc2cccc3c2OCO3)N2CCOCC2)c1 (centres undefined) | 40.2%
43 | CN1CCCC(c2nccnc2-c2cccc(C(F)(F)F)c2)C1 (centres undefined) | 68.7%
44 | CN(CC1CCN(CCO)CC1)CC(O)c1ccc(F)cc1 (centres undefined) | 69.1%
45 | CC(C)=CCCC1(C)C=Cc2c(cc(C)n(CCC(=O)O)c2=O)O1 (centres undefined) | -18.9%
46 | CCn1ncc2c1CCCC2NCc1cccc2c1OCCO2 (centres undefined) | -36%

Row | SMILES | INHIBITION
47 | O=C(NCC1(O)CCOC1)NCC1(c2ccccc2Cl)CCC1 (centres undefined) | -90.2%
48 | O=S(=O)(NCCCn1cncn1)c1ccc2c(c1)CCCC2 | -159%
49 | COc1ccc(C(=O)N2Cc3cc(C)ccc3OCC2CN(C)C)cc1 (centres undefined) | 17.9%
50 | NC(=O)C1CN(Cc2c(O)ccc3oc4c(c23)CCCC4)CCO1 (centres undefined) | -23.1%
51 | C[C@@H](CO)NC(=O)c1ccc2nc(NS(C)(=O)=O)sc2c1 | -104%
52 | O=C(Nc1ccccc1Cn1cccn1)N1CCCC(N2CCCC2)C1 (centres undefined) | -31.7%
53 | COc1c(CNCc2ccc(Cn3cccn3)cc2)c(C)nn1C | 14.8%
54 | CC(C)Cc1cc(-c2cc(-c3ccc[nH]3)nc(N)c2C#N)n[nH]1 | 61.3%
55 | O=C(COCCOc1ccccc1)Nc1ccnn1CC1CCOC1 (centres undefined) | -132%
56 | Cc1cccc(C(=O)N2CCC3(CC2)CC(c2cnn(C)c2)CO3)c1 (centres undefined) | -85.1%
57 | Cc1cc(-c2nn(C)c(Cl)c2CN2CC[C@H](CO)[C@@H](O)C2)no1 | -69.4%
58 | CC(=O)c1c(C)nn(CC(=O)Nc2ccc(F)cc2)c1C | -44.1%
59 | O=C(c1cc(Cl)ccc1OC1CCN(C2CCCC2)CC1)N1CCCO1 | 53.5%
60 | CN1CCCC(c2nccnc2-c2cccc(Cl)c2)C1 (centres undefined) | 45.1%
61 | CCOC(=O)N1CCN(c2nc(NCCCO)c3ccccc3n2)CC1 | -50.8%
62 | Cc1nc(CNC(=O)c2ccc3c(c2)nc(N2CCOCC2)n3C)cs1 | -33.8%
63 | COC[C@]1(O)CCN(C2CCN(c3ccc(OC)cc3)CC2)CC1(C)C | -57.6%
64 | Cc1ccoc1CNCc1nnc2n1CC(C(F)(F)F)CC2 (centres undefined) | -13.5%
65 | OCC1COCCN(Cc2cc(C3CCCCC3)no2)C1 (centres undefined) | -122%
66 | COc1ccc(CN(Cc2cncn2C)CC2CCCO2)c(OC)c1 (centres undefined) | -22.7%
67 | Cc1ccc2c(c1)OCCCC2NCc1nccn1Cc1ccccc1 (centres undefined) | -13.4%
68 | CSc1ccc(-c2nc(CN3CCNCC3C)c(C)o2)cc1 (centres undefined) | 35.1%
69 | Cc1cc(-c2nccs2)nc(C2CCN(Cc3ccncc3)CC2)n1 | -25.9%
